Inconclusive results are not listed. Entries that show only a call come without a potency. Active and inactive are the calls of the source. Calls come from the whole dose curve; as a rule, active = well fitted curve in the direction sought with a large enough effect; inconclusive = small, poorly fitted or top-dose-only effect, or another doubt; inactive = no such curve, though single readings can be large or run the other way.

This assay can be described thus: qHTS Assay for Inhibitors of Histone Lysine Methyltransferase G9a: Hit Confirmation in b-rIgG Counterscreen. The settings on record: AlphaScreen b-rIgG bead counterscreen, signal interference; series mostly up to 55.7 µM. An excerpt: Methylated lysines, on the N-terminal tails of histone proteins serve as epigenetic markers to recruit factors that can then modify local chromatin structure to lead to functional consequences. G9a and other members of the SUV39 family of the SET domain-containing superfamily of histone lysine methyltransferases (HMT) have been identified to specifically methylate Lys9 of histone H3 (H3K9). G9a catalyzes the mono- and di-methylation of H3K9 in mammalian euchromatic regions, where the resulting H3K9me2 is indicative of transcriptional repression. […] The inhibition of G9a will result in transcriptional activation and work synergistically with DNA methyltransferase and histone deacetylase inhibitors, to kill cancer cells. This qHTS assay for identification of G9a inhibitors is a chemiluminescence based AlphaScreen (PerkinElmer). Methylation of biotinylated-histone peptide is measured through specific antibody-based detection, in conjunction with streptavidin-coated donor and anti-IgG antibody-coated acceptor beads. The method is particularly well suited for detection of inhibitors acting by the desired histone peptide competitive mechanism and is applicable to testing other HMTs. Although AlphaScreen has significant advantages with its utility in a variety of epigenetic target assays, the primary screening data provided in this deposition should be used with caution due to the prevalence of screening artifacts. Because an AlphaScreen counterscreen is highly recommended to be run against any putative actives to eliminate non specific artifacts, this assay was used as a counterscreen. Quinn et al. A chemiluminescence-based method for identification of histone lysine methyltransferase inhibitors. Mol Biosyst 6(5): 782-8. 2010. PMID: 20567762 [2] Baell,Holloway. New substructure filters for removal of pan assay interference compounds (PAINS) from screening libraries and for their exclusion in bioassays. J Med Chem. 53(7):2719-40. 2010. PMID: 20131845 NIH Chemical Genomics Center [NCGC] NIH Molecular Libraries Probe Production Network [MLPCN] MLPCN Grant: MH084681-02 Assay Submitter (PI): Structural Genomic Consortium - Toronto, Peter Brown
Biotinylated rabbit-IgG (b-rIgG) (Santa Cruz Biotechnology, Inc., Santa Cruz, CA) was added to 1,536-well plates in a 3 uL dispense. Compounds were added in a 23 nL pin-transfer step, and plates were incubated at room temperature for 15 min. Streptavidin-coated donor and anti-rIgG acceptor AlphaScreen beads were added (1 uL) for final concentrations of 20 ug/mL each bead and 1 nM b-rIgG, and plates read on the Envision after a 15 min incubation at room temperature in the dark.
Turning to `COc1ccc2c(C)nc(Nc3nc(-c4ccccc4)cc(=O)[nH]3)nc2c1`, the Potency result is “inactive”.
As for `CCC(=O)N1CCN(c2ccc(NC(=O)c3ccc([N+](=O)[O-])o3)cc2Cl)CC1`, the entry is “inactive”.

For the origin of these results see PubChem BioAssay AID588346 (National Center for Advancing Translational Sciences (NCATS), 2011).
